Structures are written as SMILES.

Holding throughout (type): functional
The subject of assay [1] is Plasmodium falciparum. Description: GSK_TCMDC: Inhibition of Plasmodium falciparum 3D7 in whole red blood cells, using parasite LDH activity as an index of growth. Test compounds present at 2uM.
Assay [2] concerns Plasmodium falciparum. As to the kind of experiment: GSK_TCMDC: Inhibition of Plasmodium falciparum Dd2 in whole red blood cells, using parasite LDH activity as an index of growth. Test compounds present at 2uM.
The next assay deals with HepG2. Description: GSK_TCMDC: Percent inhibition of human HepG2 cell line. Test compounds present at 10uM.

For the compound `Cc1cccc(CCCNC(=O)CN(c2cccc(C(F)(F)F)c2)S(=O)(=O)c2ccc(C(F)(F)F)cc2)c1`, the results for the Inhibition with Plasmodium falciparum [1], with Plasmodium falciparum [2] and in the assay on HepG2 were 96%, 94% and 9%, respectively.

For `CSCCCN1CCC(O)(c2ccc3oc(C(=O)Nc4ccc5sc(C)nc5c4)cc3c2)CC1`, the values for the Inhibition in the assay with Plasmodium falciparum [1], in the assay on Plasmodium falciparum [2] and in the assay with HepG2 were 100%, 69% and 10%, respectively.

Take `CC(=O)c1ccc(-c2ccccc2)s1`: the figures for the Inhibition with Plasmodium falciparum [1], in the assay with Plasmodium falciparum [2] and in the assay on HepG2 were 92%, 2% and 0%, respectively.

Consider `CN(CCCN(C)c1cc(NC(=O)c2ccc(F)cc2)ccn1)Cc1cccc(O)c1.O=C(O)C(F)(F)F`, for which the results for the Inhibition in the assay with Plasmodium falciparum [1], with Plasmodium falciparum [2] and in the assay on HepG2 were 90%, 0% and 2%, respectively.

`CN(C(=O)/C=C/c1ccccc1F)C1CCN(CCCCCNC(=O)/C=C/c2ccc(Cl)c(Cl)c2)CC1`: the Inhibition amounted to 89% in the assay with Plasmodium falciparum [1], 59% in the assay on Plasmodium falciparum [2] and 73% with HepG2.

For `CC(C)c1ccc(NC(=O)c2ccc(CN3CCCN(Cc4cccc(O)c4)CC3)cc2)cc1.O=C(O)C(F)(F)F`, the values for the Inhibition in the assay with Plasmodium falciparum [1], in the assay on Plasmodium falciparum [2] and with HepG2 were 100%, 58% and 51%, respectively.

Turning to `Cc1cccc(CNc2ncc(C)c(NCCC(=O)Nc3ccccc3)n2)c1.O=C(O)C(F)(F)F`, the Inhibition in the assay with Plasmodium falciparum [1] is recorded as 81%; with Plasmodium falciparum [2], 10%; with HepG2 it was 18%.

Regarding `CC(C)[C@H](NC(=O)c1c(CN2CCC(N3CCCCC3)CC2)c(-c2ccccc2)nc2cc(O)ccc12)c1ccccc1`, the values for the Inhibition in the assay on Plasmodium falciparum [1], with Plasmodium falciparum [2] and in the assay with HepG2 were 100%, 73% and 10%, respectively.

For `COc1ccc2c(=NN=Cc3ccccc3)cc(C)[nH]c2c1`, the Inhibition is given as 100% in the assay with Plasmodium falciparum [1], 49% in the assay with Plasmodium falciparum [2] and 0% in the assay on HepG2.

Consider `CCc1cn2c3c(cc(C(=O)N[C@@H](Cc4ccccc4)[C@H](O)CNC4CCCCC4)cc13)N(C)S(=O)(=O)C2.O=CO`, for which the Inhibition in the assay on Plasmodium falciparum [1] is given as 99%; in the assay with Plasmodium falciparum [2], 99%; with HepG2 it was 20%.

Take `O=C(/C=C/c1ccc(Cl)c(Cl)c1)N1CCC(C(O)CN2CCC(c3c[nH]c4ccccc34)CC2)CC1.O=C(O)C(F)(F)F` (stereo unspecified): the Inhibition in the assay on Plasmodium falciparum [1] is listed as 99%; in the assay with Plasmodium falciparum [2] it was 46%; in the assay on HepG2 it was 14%.

Regarding `COc1ccc(C2CC(c3cccs3)=NN2C(=O)CNc2cccc(C#N)c2)cc1OC` (stereo unspecified), the values for the Inhibition in the assay on Plasmodium falciparum [1], in the assay with Plasmodium falciparum [2] and in the assay with HepG2 were 87%, 35% and 8%, respectively.

Turning to `CN(C)c1ccc2c(c1)Sc1cc(N(C)C)ccc1N2C(=O)c1cccc(C(=O)O)c1`, the Inhibition with Plasmodium falciparum [1] is 99%; in the assay with Plasmodium falciparum [2], 73%; with HepG2, 8%.

For `Cc1c[nH]c(-c2cccc(C(=O)NC3CCC(CCN4CCc5ccc(C#N)cc5CC4)CC3)c2)n1.Cl` (stereo unspecified), the Inhibition in the assay with Plasmodium falciparum [1] worked out at 100%; in the assay with Plasmodium falciparum [2], 69%; with HepG2, 23%.

As for `CC(C)(C)OC(=O)NCc1ccc(Nc2nnc(-c3ccc(OCC(=O)NCc4ccc(C(C)(C)C)cc4)c([N+](=O)[O-])c3)o2)cc1`, the values for the Inhibition in the assay with Plasmodium falciparum [1], with Plasmodium falciparum [2] and with HepG2 were 96%, 82% and 10%, respectively.

For `CC(C)CCNC(=O)C1Cc2c([nH]c3ccc(Br)cc23)C2(CCN(CCc3ccccc3)CC2)N1` (stereo unspecified), the Inhibition in the assay with Plasmodium falciparum [1] stood at 100%; with Plasmodium falciparum [2] it was 61%; with HepG2, 25%.

With `CC(C)Oc1cc2c(cc1NS(=O)(=O)c1ccc(-c3ccc(Cl)cc3)cc1)CCN(C)CC2.Cl`, the Inhibition in the assay on Plasmodium falciparum [1] was 99%; in the assay with Plasmodium falciparum [2] it was 65%; in the assay on HepG2, 100%.

Take `CCCC(CNCc1cccc(OC(F)(F)C(F)F)c1)CNc1cc(=O)c2ccccc2[nH]1` (stereo unspecified): the values for the Inhibition in the assay on Plasmodium falciparum [1], with Plasmodium falciparum [2] and in the assay on HepG2 were 100%, 94% and 0%, respectively.

Regarding `COc1ccc(C2C(C(=O)OC3CCCC3)=C(C)NC3=C2C(=O)CCC3)cc1Br` (stereo unspecified), the Inhibition was found to be 94% in the assay on Plasmodium falciparum [1], 77% in the assay with Plasmodium falciparum [2] and 0% with HepG2.

For the compound `O=C(NC1CCCCC1)N(Cc1cccc(-c2ccc(CNCc3ccc4c(c3)OCO4)cc2)c1)C1CCN(Cc2ccccc2)CC1.O=C(O)C(F)(F)F`, the Inhibition in the assay with Plasmodium falciparum [1] amounted to 92%; with Plasmodium falciparum [2] it was 59%; in the assay with HepG2, 13%.

With `C[C@H](Cc1ccc(OCCCCCCOc2ccc(C[C@@H](C)NC(=O)[C@H](O)c3cccc(Cl)c3)cc2)cc1)NC[C@H](O)c1cccc(Cl)c1`, the results for the Inhibition in the assay with Plasmodium falciparum [1], in the assay on Plasmodium falciparum [2] and in the assay with HepG2 were 99%, 99% and 39%, respectively.

Regarding `OC(CN(Cc1ccccc1)Cc1ccccc1)Cn1c2ccc(Cl)cc2c2cc(Cl)ccc21` (stereo unspecified), the values for the Inhibition with Plasmodium falciparum [1], in the assay with Plasmodium falciparum [2] and with HepG2 were 89%, 95% and 5%, respectively.

Consider `CCCCCC(C)C(C)c1cc(O)c2c(c1)OC(C)(C)CC2c1cc[n+]([O-])cc1` (stereo unspecified), for which the Inhibition in the assay on Plasmodium falciparum [1] is on record as 96%; with Plasmodium falciparum [2], 7%; in the assay with HepG2, 0%.

Consider `Br.CC1(C)NC(N)=NC(=N)N1OCc1cccs1`, for which the Inhibition in the assay on Plasmodium falciparum [1] worked out at 93%; in the assay with Plasmodium falciparum [2], 0%; with HepG2, 60%.

As for `Cc1cc(OCCCN2CCCCC2)ccc1NC(=O)COc1ccc(Cl)cc1C(=O)c1cc(Cl)cc(C#N)c1`, the values for the Inhibition with Plasmodium falciparum [1], in the assay on Plasmodium falciparum [2] and in the assay with HepG2 were 93%, 16% and 28%, respectively.

Consider `Cc1ccc2[nH]c(C)cc(=NN=Cc3cccc(Cl)c3)c2c1`, for which the Inhibition with Plasmodium falciparum [1] is reported as 100%; in the assay with Plasmodium falciparum [2], 98%; in the assay on HepG2, 12%.

As for `Cc1cc(N[C@@H](Cc2ccccc2)C(=O)NCCc2ccccc2)nc(NCCc2cccs2)n1.O=C(O)C(F)(F)F`, the figures for the Inhibition in the assay on Plasmodium falciparum [1], in the assay with Plasmodium falciparum [2] and with HepG2 were 99%, 84% and 12%, respectively.

The values above are taken from ChEMBL document CHEMBL1157539, “Thousands of chemical starting points for antimalarial lead identification” (Nature, 2010).
